# Measurements published in PubChem BioAssay (NCI).
# The panel holds about 79,000 compounds, 15% with a hit somewhere; the sample as a whole holds those more often. Unmarked numbers belong to inactive results. The source made the active and inactive calls. Cut-off read from the data, not from the text of the source: active = growth inhibition above about 70%; inactive = the rest.
# Key:
# [1] = NCI Yeast Anticancer Drug Screen. Data for the wt1 strain (AID 149);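 note: 0% = growth of vehicle-treated wt1 cultures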; conditions: S. cerevisiae wt1 strain (SPY 50644) growth inhibition, stronger effect = higher value
# Outline: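 Growth inhibition read against vehicle controls after compound exposure of the wt1 yeast strain.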
# [2] = NCI Yeast Anticancer Drug Screen. Data for the rad50EPP+ strain (AID 151);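 note: 0% = growth of vehicle-treated control cultures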; conditions: S. cerevisiae rad50 mutant strain, stronger effect = higher value
# Outline: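 Measured: growth inhibition of rad50EPP+ yeast. Reference: vehicle-treated controls. Screen uses strains with defined genetic alterations in DNA damage repair or cell cycle control.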
# [3] = NCI Yeast Anticancer Drug Screen. Data for the mgt1 strain (AID 153); conditions: S. cerevisiae mgt1 mutant growth inhibition, stronger effect = higher value
# Outline: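 Compounds were applied to mgt1 mutant yeast, and growth was then compared against vehicle-treated control cultures to give percent inhibition.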
# [4] = NCI Yeast Anticancer Drug Screen. Data for the rad50 strain (AID 155);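 note: 0% = growth of vehicle-only cultures of the same strain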; conditions: S. cerevisiae rad50 strain growth inhibition, stronger effect = higher value
# Outline: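 Readout: growth inhibition relative to vehicle-treated cultures. Compound exposure was carried out in a genetically defined yeast strain deficient in DNA damage repair.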
# [5] = NCI Yeast Anticancer Drug Screen. Data for the mec2-1 strain (AID 157); conditions: S. cerevisiae mec2-1 strain, stronger effect = higher value
# Outline: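 Compounds were applied to mec2-1 yeast cells. Their growth was then compared with that of vehicle-treated cultures to give growth inhibition.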
# [6] = NCI Yeast Anticancer Drug Screen. Data for the rad14 strain (AID 159);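 note: 0% = growth of vehicle-treated control cultures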; conditions: S. cerevisiae rad14 strain growth inhibition, stronger effect = higher value
# Outline: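 Growth inhibition vs vehicle controls; genetically altered yeast strain (DNA damage repair defect) treated with test compounds.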
# [7] = NCI Yeast Anticancer Drug Screen. Data for the sgs1 mgt1 strain (AID 161);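 note: 0% = growth of cultures given vehicle only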; conditions: S. cerevisiae sgs1 mgt1 strain, stronger effect = higher value
# Outline: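 This yeast growth screen uses a strain with defined DNA-repair lesions; compound-treated growth is compared with vehicle-treated growth.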
# [8] = NCI Yeast Anticancer Drug Screen. Data for the CLN2oe strain (AID 163);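 note: 0% = growth of vehicle-only control cultures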; conditions: S. cerevisiae CLN2oe strain, stronger effect = higher value
# Outline: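 Cells of an engineered yeast line with disturbed cell-cycle regulation are treated with compound. Inhibition of growth is then calculated relative to the vehicle-treated reference.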
# [9] = NCI Yeast Anticancer Drug Screen. Data for the cln2 rad14 strain (AID 165);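 note: 0% = growth equal to vehicle treated cultures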; conditions: S. cerevisiae cln2 rad14 strain, stronger effect = higher value
# Outline: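 Strain: cln2 rad14 yeast, altered in cell cycle control and DNA damage repair. Read-out: growth inhibition vs vehicle.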
# [10] = NCI Yeast Anticancer Drug Screen. Data for the bub3 strain (AID 167); conditions: S. cerevisiae bub3 mutant strain, stronger effect = higher value
# Outline: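 Readout: yeast growth inhibition, expressed relative to vehicle-only wells. The test organism is a mutant strain from a panel with lesions in DNA repair or checkpoint genes.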
# [11] = NCI Yeast Anticancer Drug Screen. Data for the wt2 strain (AID 169);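 note: 0% = growth of vehicle-treated yeast cultures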; conditions: S. cerevisiae wt2 strain growth inhibition, stronger effect = higher value
# Outline: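 Growth of compound-treated yeast is measured and expressed as inhibition relative to vehicle-only controls.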
# [12] = NCI Yeast Anticancer Drug Screen. Data for the mlh1 strain (AID 171);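 note: 0% = growth of vehicle-treated control cultures of the same strain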; conditions: S. cerevisiae mlh1 strain growth inhibition, stronger effect = higher value
# Outline: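 Test agents were incubated with yeast bearing a defined DNA damage repair or cell cycle control alteration; values are growth inhibition normalised to vehicle-treated cultures.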
# [13] = NCI Yeast Anticancer Drug Screen. Data for the mlh1 rad18 strain (AID 175); conditions: S. cerevisiae mlh1 rad18 strain growth inhibition, stronger effect = higher value
# Outline: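 A repair-deficient yeast strain is exposed to test compound, and growth is scored relative to vehicle-treated controls.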
# [14] = NCI Yeast Anticancer Drug Screen. Data for the rad18 strain (AID 177); conditions: S. cerevisiae rad18 mutant growth inhibition, stronger effect = higher value
# Outline: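 DNA-repair-defective yeast; compound treatment; growth inhibition scored against vehicle.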
# [15] = at 5.0 µM (retest, dose inferred, filed as 0.5)
# [16] = at 50.0 µM (retest, dose inferred, filed as 5.0)
smiles,measurement,setting,value
O=[N+]([O-])c1cccc2nc3ccccc3c(NCCC[N+]3([O-])CCOCC3)c12,growth inhibition,[1]; at 1.2 µM,-78%
same,growth inhibition,[1]; at 3.7 µM,5%
same,growth inhibition,[1]; at 11.0 µM,16%
same,growth inhibition,[1]; at 33.0 µM,47%
same,growth inhibition,[1]; at 100.0 µM,87% (active)
same,growth inhibition,[2]; at 1.2 µM,6%
same,growth inhibition,[2]; at 3.7 µM,19%
same,growth inhibition,[2]; at 11.0 µM,42%
same,growth inhibition,[2]; at 33.0 µM,79% (active)
same,growth inhibition,[2]; at 100.0 µM,92% (active)
same,growth inhibition,[3]; at 1.2 µM,1%
same,growth inhibition,[3]; at 3.7 µM,5%
same,growth inhibition,[3]; at 11.0 µM,17%
same,growth inhibition,[3]; at 33.0 µM,55%
same,growth inhibition,[3]; at 100.0 µM,85% (active)
same,growth inhibition,[4]; at 1.2 µM,37%
same,growth inhibition,[4]; at 3.7 µM,65%
same,growth inhibition,[4]; [15],37%
same,growth inhibition,[4]; at 11.0 µM,88% (active)
same,growth inhibition,[4]; at 33.0 µM,94% (active)
same,growth inhibition,[4]; [16],92% (active)
same,growth inhibition,[4]; at 50.0 µM,83.4% (active)
same,growth inhibition,[4]; at 100.0 µM,95% (active)
same,growth inhibition,[5]; at 1.2 µM,7%
same,growth inhibition,[5]; at 3.7 µM,41%
same,growth inhibition,[5]; [15],9%
same,growth inhibition,[5]; at 11.0 µM,89% (active)
same,growth inhibition,[5]; at 33.0 µM,97% (active)
same,growth inhibition,[5]; [16],98% (active)
same,growth inhibition,[5]; at 50.0 µM,82.8% (active)
same,growth inhibition,[5]; at 100.0 µM,97% (active)
same,growth inhibition,[6]; at 1.2 µM,38%
same,growth inhibition,[6]; at 3.7 µM,87% (active)
same,growth inhibition,[6]; at 11.0 µM,96% (active)
same,growth inhibition,[6]; at 33.0 µM,98% (active)
same,growth inhibition,[6]; at 100.0 µM,97% (active)
same,growth inhibition,[7]; [15],73% (active)
same,growth inhibition,[7]; [16],93% (active)
same,growth inhibition,[7]; at 50.0 µM,79.6% (active)
same,growth inhibition,[8]; at 1.2 µM,-15%
same,growth inhibition,[8]; at 3.7 µM,-13%
same,growth inhibition,[8]; at 11.0 µM,10%
same,growth inhibition,[8]; at 33.0 µM,55%
same,growth inhibition,[8]; at 100.0 µM,91% (active)
same,growth inhibition,[9]; [15],86% (active)
same,growth inhibition,[9]; [16],98% (active)
same,growth inhibition,[9]; at 50.0 µM,94.6% (active)
same,growth inhibition,[10]; at 1.2 µM,-9%
same,growth inhibition,[10]; at 3.7 µM,-13%
same,growth inhibition,[10]; [15],-6%
same,growth inhibition,[10]; at 11.0 µM,-9%
same,growth inhibition,[10]; at 33.0 µM,14%
same,growth inhibition,[10]; [16],75% (active)
same,growth inhibition,[10]; at 50.0 µM,34.4%
same,growth inhibition,[10]; at 100.0 µM,84% (active)
same,growth inhibition,[11]; at 1.2 µM,-3%
same,growth inhibition,[11]; at 3.7 µM,-1%
same,growth inhibition,[11]; at 11.0 µM,3%
same,growth inhibition,[11]; at 33.0 µM,34%
same,growth inhibition,[11]; at 100.0 µM,93% (active)
same,growth inhibition,[12]; at 1.2 µM,1%
same,growth inhibition,[12]; at 3.7 µM,5%
same,growth inhibition,[12]; at 11.0 µM,21%
same,growth inhibition,[12]; at 33.0 µM,62%
same,growth inhibition,[12]; at 100.0 µM,92% (active)
same,growth inhibition,[13]; [15],71% (active)
same,growth inhibition,[13]; [16],98% (active)
same,growth inhibition,[13]; at 50.0 µM,94.5% (active)
same,growth inhibition,[14]; at 1.2 µM,95% (active)
same,growth inhibition,[14]; at 3.7 µM,95% (active)
same,growth inhibition,[14]; at 11.0 µM,96% (active)
same,growth inhibition,[14]; at 33.0 µM,97% (active)
same,growth inhibition,[14]; at 100.0 µM,95% (active)
CCOC(=O)/C=C1\CCCn2c1ncc(C(=O)OCC)c2=O,growth inhibition,[1]; at 1.2 µM,2%
same,growth inhibition,[1]; at 3.7 µM,5%
same,growth inhibition,[1]; at 11.0 µM,6%
same,growth inhibition,[1]; at 33.0 µM,10%
same,growth inhibition,[1]; at 100.0 µM,17%
same,growth inhibition,[2]; at 1.2 µM,-1%
same,growth inhibition,[2]; at 3.7 µM,-2%
same,growth inhibition,[2]; at 11.0 µM,-2%
same,growth inhibition,[2]; at 33.0 µM,-4%
same,growth inhibition,[2]; at 100.0 µM,-1%
same,growth inhibition,[3]; at 1.2 µM,3%
same,growth inhibition,[3]; at 3.7 µM,2%
same,growth inhibition,[3]; at 11.0 µM,6%
same,growth inhibition,[3]; at 33.0 µM,-2%
same,growth inhibition,[3]; at 100.0 µM,26%
same,growth inhibition,[4]; at 1.2 µM,-1%
same,growth inhibition,[4]; at 3.7 µM,-8%
same,growth inhibition,[4]; [15],8%
same,growth inhibition,[4]; at 11.0 µM,-3%
same,growth inhibition,[4]; at 33.0 µM,20%
same,growth inhibition,[4]; [16],30%
same,growth inhibition,[4]; at 50.0 µM,69.5%
same,growth inhibition,[4]; at 100.0 µM,31%
same,growth inhibition,[5]; at 1.2 µM,3%
same,growth inhibition,[5]; at 3.7 µM,4%
same,growth inhibition,[5]; [15],-5%
same,growth inhibition,[5]; at 11.0 µM,7%
same,growth inhibition,[5]; at 33.0 µM,17%
same,growth inhibition,[5]; [16],42%
same,growth inhibition,[5]; at 50.0 µM,77% (active)
same,growth inhibition,[5]; at 100.0 µM,32%
same,growth inhibition,[6]; at 1.2 µM,4%
same,growth inhibition,[6]; at 3.7 µM,2%
same,growth inhibition,[6]; at 11.0 µM,7%
same,growth inhibition,[6]; at 33.0 µM,12%
same,growth inhibition,[6]; at 100.0 µM,18%
same,growth inhibition,[7]; [15],4%
same,growth inhibition,[7]; [16],9%
same,growth inhibition,[7]; at 50.0 µM,81.7% (active)
same,growth inhibition,[8]; at 1.2 µM,3%
same,growth inhibition,[8]; at 3.7 µM,4%
same,growth inhibition,[8]; at 11.0 µM,7%
same,growth inhibition,[8]; at 33.0 µM,12%
same,growth inhibition,[8]; at 100.0 µM,13%
same,growth inhibition,[9]; [15],-25%
same,growth inhibition,[9]; [16],24%
same,growth inhibition,[9]; at 50.0 µM,55.7%
same,growth inhibition,[10]; at 1.2 µM,2%
same,growth inhibition,[10]; at 3.7 µM,0%
same,growth inhibition,[10]; [15],-13%
same,growth inhibition,[10]; at 11.0 µM,4%
same,growth inhibition,[10]; at 33.0 µM,10%
same,growth inhibition,[10]; [16],94% (active)
same,growth inhibition,[10]; at 50.0 µM,59.5%
same,growth inhibition,[10]; at 100.0 µM,28%
same,growth inhibition,[11]; at 1.2 µM,1%
same,growth inhibition,[11]; at 3.7 µM,2%
same,growth inhibition,[11]; at 11.0 µM,4%
same,growth inhibition,[11]; at 33.0 µM,11%
same,growth inhibition,[11]; at 100.0 µM,28%
